# D2 PAM-1: positive allosteric modulators of human D2 dopamine receptor | DiscoveRx D2 beta-arrestin cells, luminescence, 90 min; 100% = 57 uM dopamine signal | potentiation, % (concentration not given with the values) | 0.23% of 360,000 active; in the data active = potentiation above about 50%; inconclusive = mostly about 30% to 49%
# Target sequence (P14416 whole entry, looked up): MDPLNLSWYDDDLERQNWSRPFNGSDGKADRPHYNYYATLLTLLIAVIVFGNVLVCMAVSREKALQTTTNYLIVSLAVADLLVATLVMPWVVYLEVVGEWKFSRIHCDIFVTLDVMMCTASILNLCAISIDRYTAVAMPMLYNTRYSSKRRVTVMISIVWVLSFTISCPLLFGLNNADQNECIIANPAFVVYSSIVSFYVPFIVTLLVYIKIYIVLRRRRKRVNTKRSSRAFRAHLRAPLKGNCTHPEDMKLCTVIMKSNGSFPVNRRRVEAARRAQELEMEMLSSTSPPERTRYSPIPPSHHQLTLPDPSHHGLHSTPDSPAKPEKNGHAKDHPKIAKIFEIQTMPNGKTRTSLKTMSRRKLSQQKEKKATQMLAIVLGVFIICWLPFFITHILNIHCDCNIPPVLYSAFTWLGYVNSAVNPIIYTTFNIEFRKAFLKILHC
#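 PathHunter beta-arrestin assay in DiscoveRx D2 cells. Compounds were added with an EC20 of dopamine (50 nM final) for 90 min at 37 deg C. Luminescence was read 1 h after detection reagent, with 57 uM dopamine as the EC100 control.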
# D2 ag-1: agonists of human D2 dopamine receptor; HEK293 T-REx D2 cells, calcium flux agonist mode; P14416; 0.53% of 340,000 active; AID 485358; activation, % at 2 µM;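 active = activation over 3 SD above normal in the single-dose calcium agonist read, cut at about 30% in these data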
#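 Calcium-flux readout, 1 cycle/sec over 180 s following compound pin transfer, in inducible HEK293 Trex D2 cells (force-coupled); dopamine controls included. Positive calcium responses during this window marked compounds as potential agonists.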
# D2 antagonist: antagonizes the human D2 dopamine receptor; P14416; HEK293 TREx D2 cells, calcium flux, dopamine EC80; inhibition, % at 10 µM; 2% of 340,000 active; in the data active = inhibition above about 30%; inactive = below that, where a call was filed
#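 Measurement of antagonist activity uses fluorescent calcium dye in inducible HEK293 T-REx D2 cells: 10 s baseline, compound addition with 180 s read, EC80 dopamine addition with a further 180 s read.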
# D2 PAM-2: positively modulates the human D2 dopamine receptor allosterically. P14416. HEK293 T-REx D2, calcium flux, EC20 dopamine potentiation. potentiation, % at 10 µM. 0.34% of 340,000 active;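 active = potentiation over 3 SD above the plate norm, cut at about 30% in these data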
#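 Potentiation of an EC20 dopamine calcium response is measured in a force-coupled, tetracycline-inducible Hek293 Trex D2 line. Compound-only kinetic reads over 180 s flag agonists before dopamine addition.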
# D2 ag-2: agonists of human D2 dopamine receptor (beta-arrestin); P14416; DiscoveRx PathHunter D2 beta-arrestin, luminescence, 90 min; 100% = 57 uM dopamine signal; activation, % (concentration not given with the values); 0.084% of 360,000 active; in the data active = activation above about 40%; inconclusive = between about 15% and that limit
#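 DiscoveRx PathHunter D2 beta-arrestin cells (2,100/well) attached overnight, then compound-stimulated 90 min at 37 C in HBSS/10 mM HEPES/0.1% Tween-20 buffer; beta-galactosidase complementation read by luminescence after 1 h at ambient temperature. Dopamine 57 uM final (EC100) as control.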
# A number is an active result; – = inactive; ? = inconclusive; · = no result given; ! = a repeat was not active. Shown are actives, neighbours in structure and some others; about 2.4% of the full set was active somewhere.
SMILES,D2 PAM-1,D2 ag-1,D2 antagonist,D2 PAM-2,D2 ag-2
CC(C)N1CCc2c(sc(NC(=O)Cc3ccccc3)c2C(N)=O)C1,–,–,40.1,–,–
CN1/C(=C\C(=O)C(F)F)C(C)(C)c2ccccc21,–,–,47,–,–
Cc1ccccc1NS(=O)(=O)c1ccc(C)c(NS(C)(=O)=O)c1C,–,–,33,–,–
CN(C)CCCN1c2ccccc2Sc2ccc(Cl)cc21,–,–,86,–,–
C/C(=C\C(=O)c1ccncc1)Nc1ccccc1O,50,·,·,·,–
COc1ccccc1N1CCN(CC(=O)Nc2cccc(F)c2)CC1,–,–,31,–,–
CCCCCCCC/C=C\CCCCCCCC(=O)NCCO,–,–,–,–,–
Cc1ccc(Nc2c([N+](=O)[O-])c(=O)oc3ccccc23)cc1,–,–,31.5,–,–
COC(=O)c1ccc2c(c1)N(CC(=O)Nc1cccc(Cl)c1C)C(=O)c1ccccc1S2,·,–,·,–,·
O=C1CC(N2CCOCC2)C(=O)N1Cc1ccc(N2CCCC2=O)cc1 (stereo unspecified),–,–,–,–,–
COc1ccc(CCN(C)CCCC(C#N)(c2cc(OC)c(OC)c(OC)c2)C(C)C)cc1OC (stereo unspecified),–,–,45,–,–
Cc1cccc2sc(NC(=O)Cn3cccc3)nc12,–,–,–,–,–
Cc1cc(C)cc(N2CCn3c2nc2c3c(=O)n(CCc3ccccc3)c(=O)n2C)c1,·,–,·,–,·
COc1ccc(OCC(O)CNC(=O)Nc2cc(C)cc(C)c2)cc1 (stereo unspecified),–,–,30.1,–,–
CC(=O)c1cccc(NC(=O)c2ccc3nc(C(C)C)oc3c2)c1,·,–,·,–,·
CSCCC(NS(=O)(=O)c1ccc2c(c1)oc(=O)n2C)C(=O)Nc1ccc(Cl)cc1 (stereo unspecified),·,·,·,–,·
Cc1c(NS(=O)(=O)c2ccc(NCCN3CCOCC3)c([N+](=O)[O-])c2)c(=O)n(-c2ccccc2)n1C,–,–,–,31.2,–
Nc1nc(SCC(=O)Nc2ccc(Cl)cc2)[nH]c(=O)c1-c1ccccc1,–,–,35.6,–,–
CC(C)Cn1nc(C(=O)NCc2ccccc2CN2CCCC2)c2ccccc2c1=O,–,–,45,–,–
CC1(C)CC(=O)C(=Cc2cn(CCC#N)nc2-c2ccc(Cl)cc2)C(=O)C1,–,–,–,–,–
Cc1cc(C)c[n+](-c2nc3ccccc3nc2C(=C=[N-])C#N)c1,–,–,34.3!,–,–
CCC(=O)NNc1nc2c(F)cc(F)cc2s1,–,–,40,–,–
CCOc1ccc(N=C2NC(=O)C(CC(=O)Nc3ccccc3)S2)cc1 (stereo unspecified),–,–,–,39.2,–
O=C(c1cc(COc2ccc(F)cc2Cl)on1)N1CC[C@@H]2CCCC[C@H]2C1,–,–,–,–,–
Cc1ccc(-n2cnnn2)c2cccnc12,–,–,–,–,–
SMILES,D2 PAM-1,D2 ag-1,D2 antagonist,D2 PAM-2,D2 ag-2
C=CCN1C(=O)C(CC(=O)O)SC1=Nc1ccc(N=Nc2ccccc2)cc1 (stereo unspecified),–,–,–,39,–
Cc1n[nH]c(=O)c2c(NC(=O)CSc3nn(-c4ccccc4)c(=S)s3)oc(C)c12,–,–,–,–,–
O=C(CN1CCN(c2ccccc2F)CC1)Nc1ccc2c(c1)CCC2,–,–,69,–,–
COc1ccc(C)cc1NC(=O)CSc1nnc(-c2cc3cccc(OC)c3o2)n1N,–,–,35,–,–
COc1ccc(N2C(=O)C(Cl)=C(N3CCCC(C)C3)C2=O)cc1 (stereo unspecified),–,–,–,–,–
Cc1c(C(=O)N2CC3(CC(c4cccc(NC(=O)[C@H]5CCC(=O)N5)c4)=NO3)C[C@@H]2C(N)=O)cc([N+](=O)[O-])cc1[N+](=O)[O-] (stereo partly specified),74,–,–,–,–
Cc1cc(C)nc(N2CCC(C(=O)NCc3ccco3)CC2)n1,–,·,·,·,–
Cc1ccc(C(NC(=O)c2ccccc2S(C)(=O)=O)c2ccccc2)cc1 (stereo unspecified),–,–,–,34.2,–
CCCN(CCC)CCNC(=O)c1cc2c(=O)oc3ccc(C)cc3c2s1,·,–,·,–,·
Cc1cc(OCC(=O)Nc2ccncc2)ccc1Cl,–,–,–,–,–
CC(C)(CNC(=O)c1ccc(-c2ccccc2Cl)o1)N1CCOCC1,–,–,40,–,–
COC(=O)[C@]1(CC(C)C)N[C@H](c2ccc(SC3CCCCC3)c(OC)c2)[C@@H]2C(=O)N(C)C(=O)[C@@H]21,–,–,–,32.3,–
CCc1ccc(C(=O)N/N=C/c2ccc(Cl)cc2Cl)nc1,·,–,73,–,·
CC(C)CCOP(=O)(c1ccc(N(C)C)cc1)C(O)c1ccccc1F (stereo unspecified),–,·,·,–,–
CCn1c(COc2ccccc2)nnc1SCC(=O)Nc1cc(OC)ccc1OC,–,·,·,·,–
COc1ccc(C(C)=O)c(OC(=O)c2ccco2)c1,–,–,–,39.2,–
O=C(NC1CCN(Cc2ccccc2)CC1)c1cccc(OC(F)F)c1,–,–,81,–,–
COc1ccc(CNC(=O)CN(C(=O)c2snc(C(N)=O)c2N)c2ccc(F)cc2)cc1,–,–,–,–,–
CCOC(=O)c1cc(S(=O)(=O)NC2CCC(C)CC2)cn1C (stereo unspecified),–,–,–,99,–
O=c1cc(/C=C/c2ccccc2)oc2c1ccc1ccccc12,–,–,–,–,–
COc1cc(S(=O)(=O)N2CCC(c3nc4ccccc4s3)CC2)ccc1S(=O)(=O)N1CC(C)CC(C)C1 (stereo unspecified),–,–,–,34,–
COc1cc2[nH]cc(C(=O)NCc3ccccc3)c(=O)c2cc1OC,–,–,–,–,–
NC(=O)c1c(NC(=O)C2COc3ccccc3O2)sc2c1CCN(Cc1ccccc1)C2 (stereo unspecified),–,41.7,–,–,–
CCSc1nc2ccccc2n1CC(=O)OC,–,–,–,–,–
S=C(NCc1ccccc1)NC1CCCCC1,–,–,–,–,–
SMILES,D2 PAM-1,D2 ag-1,D2 antagonist,D2 PAM-2,D2 ag-2
CCc1c(C)nc2nncn2c1Nc1ccc(C)c(F)c1,·,·,·,–,·
O=C(Nc1cccc(S(=O)(=O)C(F)F)c1)c1ccc(S(=O)(=O)N2CCCC2)cc1,–,–,59,–,–
Cc1nc(-c2ccc(Cl)cc2)sc1C1(C)CC(c2cccc(Cl)c2)=NO1 (stereo unspecified),–,–,–,–,–
c1ccc(CC2CCN(Cc3ccccn3)CC2)cc1,–,–,30,–,–
O=C(c1ccc2c(=O)n(CCc3ccccc3)c(=O)[nH]c2c1)N1CCN(c2ccc(Cl)cc2)CC1,·,–,·,–,·
Cc1ccc(N2CC(C(=O)Nc3ccc4c(c3)OCO4)CC2=O)cc1 (stereo unspecified),–,–,–,–,–
